Compound activity deposited in PubChem BioAssay by several laboratories.
An excerpt weighted towards active compounds, which were near 3.2% of everything screened.
APOBEC3A inh: human APOBEC3A DNA deaminase inhibition; P31941; recombinant A3A, FAM/TAMRA ssDNA deamination fluorescence; inhibition, % at 20 µM; 330,000 compounds, 0.41% hits; AID 493011;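 active = at least 40% inhibition at 20 µM here, with at most 30% in a related deaminase screen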;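 also: plate controls were A3A with DMSO for no effect and wells lacking A3A enzyme for full effect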
Target sequence (P31941 whole entry, looked up): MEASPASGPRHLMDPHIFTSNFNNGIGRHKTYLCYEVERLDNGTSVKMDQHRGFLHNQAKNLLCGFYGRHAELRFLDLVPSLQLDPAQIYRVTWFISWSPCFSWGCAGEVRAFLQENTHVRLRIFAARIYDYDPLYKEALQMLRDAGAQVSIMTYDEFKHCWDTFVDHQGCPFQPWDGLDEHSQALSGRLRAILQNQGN
NTR1 agonist: activates human neurotensin receptor 1. P30989. NTR1-U2OS beta-arrestin-GFP spot imaging, agonist mode. activation, % at 20 µM. 330,000 compounds, 0.17% hits. AID 493036;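 active = activation at or above 40% of the spot to cytoplasm intensity ratio, with at least 20 cells analyzed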;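 also: 0% = DMSO without peptide and 100% = 100 nM NTR1 peptide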
A3G deaminase: APOBEC3G (human) deaminase inhibition; Q9HC16; recombinant A3G, ssDNA deamination FAM/TAMRA fluorescence; inhibition, % at 20 µM; 330,000 compounds, 0.28% hits;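 active = inhibition of at least 40% at 20 µM, with no more than 30% in the related APOBEC3A deaminase screen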;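 also: plate controls were DMSO wells with A3G for no effect and wells lacking A3G enzyme for full effect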
AHR act: activators of human aryl hydrocarbon receptor; activation, % at 5 µM; P35869; 320,000 compounds, 2.5% hits; AHR-responsive luciferase reporter cells, luminescence; in the data active = activation above about 47%;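 also: 0% = vehicle wells and 100% = reference agonist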
APOBEC3G confirm: APOBEC3G (human) deaminase inhibition, confirmed; inhibition, % at 20 µM; AID 493152; shares compounds with A3G deaminase; recombinant A3G ssDNA deaminase, UDG/FAM-TAMRA fluorescence; 890 compounds, 72% hits;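 active = inhibition reaching a set limit in any replicate at 20 µM, the limit being 80% of the first screen's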
UDG A3G counter: E. coli UDG inhibition in APOBEC3G counter-screen | 710 tested, under 10 active | shares compounds with A3G deaminase | UDG counterscreen, FAM/TAMRA oligo fluorescence | AID 504715 | inhibition, % at 20 µM;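 active = compounds giving 40% or more inhibition at 20 µM in any one of the three replicates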;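 also: plate controls were DMSO wells with UDG and oligo for no effect and DMSO wells lacking both for full effect; inhibitors lower the FAM signal released by uracil excision and alkaline cleavage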
Target sequence (P12295 whole entry, looked up): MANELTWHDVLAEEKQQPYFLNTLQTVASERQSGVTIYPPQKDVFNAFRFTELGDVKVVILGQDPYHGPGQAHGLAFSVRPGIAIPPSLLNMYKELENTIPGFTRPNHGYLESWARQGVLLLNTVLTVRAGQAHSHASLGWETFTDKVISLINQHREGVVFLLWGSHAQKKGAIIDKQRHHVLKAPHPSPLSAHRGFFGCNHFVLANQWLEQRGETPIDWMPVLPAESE
Numbers without * were called inactive.

What do the screens show for `CC(C)C[C@H](NC(=O)c1nc[nH]c1C(=O)N[C@@H](CC(C)C)C(=O)OC(C)(C)C)C(=O)OC(C)(C)C`?
APOBEC3A inh: 10; NTR1 agonist: 27; A3G deaminase: 0; AHR act: -2

How did c1ccc2c(c1)nc(CN1CCOCC1)n1c3ccccc3nc21 do in these assays?
APOBEC3A inh: 1; NTR1 agonist: -1; A3G deaminase: 0; AHR act: 4

Results for O=C1/C(=C\c2ccc(O)c(O)c2)SC(=S)N1Cc1ccccc1 ?
APOBEC3A inh: -6; NTR1 agonist: -4; A3G deaminase: -10

Results for O=C(NCCCc1ccccc1)c1ccc(CS(=O)Cc2ccc(Cl)cc2)o1 (configuration not stated) ?
APOBEC3A inh: -3; NTR1 agonist: 0; A3G deaminase: -7; AHR act: 2

How did COC(=O)CSc1n[nH]c(=S)s1 do in these assays?
APOBEC3A inh: -2; NTR1 agonist: -1; A3G deaminase: 50*; AHR act: 0; APOBEC3G confirm: 65*; UDG A3G counter: 2

What do the screens show for `Brc1cccc(CSc2nnc(-c3ccncc3)o2)c1`?
APOBEC3A inh: 0; NTR1 agonist: 4; A3G deaminase: -6; AHR act: 3

What do the screens show for `COc1ccc(-c2oc3ccc(N4CCOCC4)cc3c2/C=C/c2ccc(OC)c(OC)c2)cc1`?
APOBEC3A inh: -2; NTR1 agonist: 0; A3G deaminase: -6; AHR act: 33

Results for CCOC(=O)c1cc(C#N)c(SCC(=O)c2cc(C#N)c(SC)nc2C)[nH]c1=O ?
APOBEC3A inh: 2; NTR1 agonist: -1; A3G deaminase: 43*; AHR act: 3; APOBEC3G confirm: 17*; UDG A3G counter: -4

What do the screens show for `Cc1ccc(S(=O)(=O)/C(C#N)=C/c2c(N3CCCCC3)nc3ccccn3c2=O)cc1`?
APOBEC3A inh: -2; NTR1 agonist: 10; A3G deaminase: 49*; AHR act: 1; APOBEC3G confirm: -3; UDG A3G counter: -3

What do the screens show for `O=S(=O)(NC1CCSc2ccccc21)c1ccc(Cl)nc1` (configuration not stated)?
APOBEC3A inh: 0; NTR1 agonist: 0; A3G deaminase: -4; AHR act: 12

Results for Cc1ccsc1/C=N/n1c(-c2ccco2)n[nH]c1=S ?
APOBEC3A inh: 0; NTR1 agonist: -1; A3G deaminase: 42*; AHR act: 2; APOBEC3G confirm: 77*; UDG A3G counter: -3

Results for CCn1c(=O)c(C)nn2c3ccccc3nc12 ?
APOBEC3A inh: -5; NTR1 agonist: 0; A3G deaminase: 3; AHR act: -2

How did c1ccc(-n2cnc3cc(NCc4cccs4)ccc32)cc1 do in these assays?
APOBEC3A inh: -2; NTR1 agonist: 3; A3G deaminase: 0; AHR act: -7

What do the screens show for `CC(=O)c1c(NC(=O)c2ccccc2)[nH]c(-c2ccccc2)nc1=S`?
APOBEC3A inh: -10; NTR1 agonist: 0; A3G deaminase: -9; AHR act: 16

How did CC1CCN(S(=O)(=O)CCNC(=O)c2ccc3c(c2)OCO3)CC1 do in these assays?
APOBEC3A inh: 21; NTR1 agonist: 0; A3G deaminase: -9; AHR act: 4

What do the screens show for `O=C(Oc1c(Br)cc(C(=S)N2CCOCC2)cc1Br)c1ccc(Cl)cc1`?
APOBEC3A inh: 2; NTR1 agonist: 4; A3G deaminase: 62*; AHR act: 0; APOBEC3G confirm: 20*; UDG A3G counter: -2

What do the screens show for `Cc1cccc(NC(=O)N2CCCc3ccccc32)c1C`?
APOBEC3A inh: -2; NTR1 agonist: 0; A3G deaminase: -10

Results for COc1cc(C(=O)Nc2cc(C)ccn2)ccc1OCC(=O)N1CCOCC1 ?
APOBEC3A inh: -1; NTR1 agonist: 0; A3G deaminase: -3; AHR act: -2

What do the screens show for `Cc1cc(NC(=O)Nc2ccccc2)n(C(C)(C)C)n1`?
APOBEC3A inh: 6; NTR1 agonist: 1; A3G deaminase: 61*; AHR act: 0; APOBEC3G confirm: 0

What do the screens show for `COc1cc(/C=C/C(=O)NCc2ccccn2)cc(OC)c1OC`?
APOBEC3A inh: -1; NTR1 agonist: -1; A3G deaminase: -2; AHR act: 12

Results for CCC(=O)N1CCc2cc(S(=O)(=O)N3CCN(c4cc(Cl)ccc4C)CC3)ccc21 ?
APOBEC3A inh: -2; NTR1 agonist: 5; A3G deaminase: 58*; AHR act: -2; APOBEC3G confirm: -2; UDG A3G counter: 1

How did O=C1c2cccnc2C(=O)N1CNc1ccc(Cl)cc1 do in these assays?
APOBEC3A inh: -5; NTR1 agonist: 0; A3G deaminase: -15; AHR act: 5

What do the screens show for `C=C(C)CN=C1SC(C(=O)Nc2sc3c(c2C(=O)OC)CCC3)C(N)=C1C(N)=O` (configuration not stated)?
APOBEC3A inh: 0; NTR1 agonist: 20; A3G deaminase: -9; AHR act: 32

What do the screens show for `COc1ccc(NC(=O)c2ccc3c(c2)NC(=O)CS3)cc1S(=O)(=O)Nc1ccc(Br)cc1`?
APOBEC3A inh: 3; NTR1 agonist: 3; A3G deaminase: 55*; AHR act: 12; APOBEC3G confirm: 30*; UDG A3G counter: -3

What do the screens show for `COc1ccc(/C=N/c2c(-c3ccc(OC)cc3)nc3n2CCS3)cc1`?
APOBEC3A inh: 0; NTR1 agonist: 2; A3G deaminase: 1; AHR act: -1

How did O=C(Cn1sc2ccccc2c1=O)NC12CC3CC(CC(C3)C1)C2 do in these assays?
APOBEC3A inh: 0; NTR1 agonist: 0; A3G deaminase: 78*; AHR act: 3; APOBEC3G confirm: 78*; UDG A3G counter: 1

How did C=C(C)C1CC=C(C)/C(=N/NC(=O)COc2ccc(C)cc2)C1 (configuration not stated) do in these assays?
APOBEC3A inh: -3; NTR1 agonist: 5; A3G deaminase: -6; AHR act: 1

How did CCOC(=O)c1c2c3c(cccc3n(C)c1=O)C(=O)c1ccccc1-2 do in these assays?
APOBEC3A inh: -1; NTR1 agonist: 4; A3G deaminase: 55*; AHR act: 11; APOBEC3G confirm: -1; UDG A3G counter: -3

Results for Fc1ccccc1-n1[nH]nnc1=S ?
APOBEC3A inh: 2; NTR1 agonist: -1; A3G deaminase: 52*; AHR act: 0; APOBEC3G confirm: 15*; UDG A3G counter: -3

Results for COC(=O)c1cccc(Nc2ncnc3ccc(C)cc23)c1 ?
APOBEC3A inh: -4; NTR1 agonist: 0; A3G deaminase: -11; AHR act: 13

What do the screens show for `C/C(=N\Nc1ccccc1C)c1cccnc1`?
APOBEC3A inh: -5; NTR1 agonist: 1; A3G deaminase: 61*; AHR act: 41; APOBEC3G confirm: 12; UDG A3G counter: 1

Results for COc1cc(N=c2ssnc2Cl)cc(OC)c1OC ?
APOBEC3A inh: 0; NTR1 agonist: 5; A3G deaminase: 72*; AHR act: 5; APOBEC3G confirm: 93*; UDG A3G counter: 0
